Tau FP inhib: tau fibrillization inhibition (FP); P10636; K18 P301L tau heparin fibrillization, Alexa594 FP, 6 h; Potency, µM (highest dose often 57.7 µM), inactives show top-dose activity, negative = inhibition, hits mostly inhibitors; 0.39% of 280,000 active; AID 1468; further: potency means the concentration at half of the fitted maximal effect; nearly all actives have a fitted effect of over 55% in size
Target sequence (P10636 561-689 P618L limits assumed): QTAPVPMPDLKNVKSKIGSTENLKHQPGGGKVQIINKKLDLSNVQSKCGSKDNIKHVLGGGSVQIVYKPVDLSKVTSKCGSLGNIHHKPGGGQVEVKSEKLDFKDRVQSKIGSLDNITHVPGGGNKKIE
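Heparin (20 uM) drove fibril formation of recombinant tau K18 P301L, 15 uM unlabeled with 0.24 uM Alexa 594 label, for 6 hr at 37 C in 100 mM sodium acetate pH 7. Fluorescence polarization (555/632 nm) read 1 hr after 30 uM ThT.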
Tau ThT inhib: inhibitors of human tau fibril formation, thioflavin T binding | recombinant tau K18 P301L, heparin-induced fibrillization, ThT fluorescence | 2.1% of 270,000 active | AID 1460 | P10636 | Potency, µM (highest dose often 57.4 µM), for the others: at the top dose activity, negative = inhibition, hits mostly inhibitors; further: potency means the concentration at half of the fitted maximal effect; nearly all actives have a fitted effect of over 55% in size
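Recombinant human tau K18 fragment […] carrying P301L, 15 uM unlabeled plus 0.24 uM Alexa 594-labeled, was fibrillized with 20 uM heparin in 100 mM sodium acetate pH 7 for 6 hr at 37 C; 30 uM ThT fluorescence read after 1 hr.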
Coupling enz: inhibits coupling enzyme system, counter-screen for aldolase hits | coupling enzyme system counterscreen, AmpLite Red fluorescence | activity change, negative = inhibition, % at 58.2 µM, hits read low | 0.67% of 290,000 active | AID 2472; in the data active means activity change below about -30%
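Counterscreen of the coupled detection system alone, without aldolase: glyceraldehyde-3-phosphate coupling enzymes plus AmpLite Red readout. Compounds at 57.5 uM final, 10 min RT preincubation, 20 min RT reaction, fluorescence 525/598 nm.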
Tau fluor cs: counter-screen for tau fibril formation inhibitors; Potency, µM (highest dose often 57.7 µM), for inactives: top-dose activity change, negative = decrease; 0.93% of 280,000 active; tau K18 P301L Alexa594 fluorescence, heparin fibrillization; further: potency means the concentration at half of the fitted maximal effect; nearly all actives have a fitted effect of over 55% in size
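Human tau K18 P301L (15 uM unlabeled, 0.24 uM Alexa 594-labeled) in 100 mM sodium acetate pH 7 with 20 uM heparin, 6 hr at 37 C. ThT 30 uM added, 1 hr ambient; Alexa 594 FP and total fluorescence read at 555/632 nm.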
* = called active by the depositor; ? = inconclusive; nt = not tested or not shown; ! = not active in a repeat; [ ] = another dose, or the depositor's remark. The list is not random: actives were taken first. Their share in the collection is about 2.7%. Unless noted, the call rests on the fitted dose curve; in most records, active means well fitted curve in the direction sought with a large enough effect; inconclusive means small, poorly fitted or top-dose-only effect, or another doubt; inactive means no such curve, though single readings can be large; an effect the other way counts as inactive or inconclusive. On the % scale 0 is the no-effect control and ±100 the full control effect.

SMILES	Tau FP inhib	Tau ThT inhib	Coupling enz	Tau fluor cs
Cc1ccc(C(=O)NC(=S)/C=C2\N(C)c3ccccc3C2(C)C)cc1	3%	10µM*	-2	-16%
N=C1/C(=C\c2ccc(SCc3ccccc3)o2)C(=O)N=C2SC(CC(=O)N3CCOCC3)=NN12	7%	14µM*	10	-11%
CCOC(=O)c1ccc(NC(=S)N2CCSC2c2ccc(Cl)cc2)cc1 (stereo not drawn)	?	-10%	1	?
CC[C@H](C)[C@H](NC(=O)[C@@H]1CCCN1C(=O)[C@H](C)NC(=O)[C@H](CC(N)=O)NC(=O)[C@@H]1CCCN1C(=O)[C@@H]1CCCN1C(=O)[C@H](CCCN=C(N)N)NC(=O)[C@H](Cc1ccc(O)cc1)NC(=O)[C@H](C)NC(=O)[C@@H]1CCCN1C(=O)[C@@H]1CCCN1C(=O)[C@@H](N)[C@@H](C)O)C(=O)N[C@@H](CC(C)C)C(=O)O	nt	nt	0	nt
O=C1c2ccccc2C(=O)c2c(O)c(O)cc(O)c21	?	5µM*	-12	14µM*[quencher]
CNC(=O)C1C(=S)NC(N)=C(C#N)C1c1ccccc1 (stereo not drawn)	16µM*	20µM*	1	-28%
CN1C(=O)Cc2cc(S(=O)(=O)CCC(=O)Nc3ccc(Cl)cc3)ccc21	-4%	-12%	nt	-22%
Cc1cc(C)n(-c2nc3ccccc3nc2Nc2ccc3c(c2)OCO3)n1	?	-8%	-3	?
O=C1C(C=Nc2ccccc2)=C(O)c2ccccc21	7%	?	0	-14%
N#CC1=C(N)NC(SCc2ccc(Br)cc2)=C(C#N)C12CCCCC2	-12%	-19%	-4	10µM*[quencher]
COc1ccccc1NC(=O)c1cc2ccccc2o/c1=N\O	6%	?	-1	-11%
CCc1nn(CC(=O)N2CCN(c3cccc(OC)c3)CC2)c(=O)c2cc3occc3n12	-10%	1%	nt	-6%
Cc1c(Cl)cccc1NC(=O)Cn1c(=O)n(Cc2nc(-c3ccccc3)no2)c(=O)c2cc3c(cc21)OCO3	?	?	nt	-5%
CC(=O)/C(N=Nc1nc2c([nH]1)c(=O)n(C)c(=O)n2C)=C(\C)O	-6%	?	0	-3%
CCCCCNC(=O)C(=O)NCC(c1ccc2c(c1)OCO2)N1CCOCC1 (stereo not drawn)	0%	-2%	nt	-9%
Cc1ccc(-c2[nH]nc3c2C(c2cccnc2)C(C#N)=C(N)O3)cc1 (stereo not drawn)	0%	-14%	-42*	-16%
CN1CCc2cccc3c2[C@H]1Cc1ccc(O)c(O)c1-3	20µM*!	18µM*	-9	22µM*[quencher]
O=C1c2sc3nc4n(c(=O)c3c2CCC1Br)CCCCC4 (stereo not drawn)	?	?	-62*	?
COc1ccc(S(=O)(=O)N2CCC(C(=O)NCc3cccnc3)CC2)cc1C	nt	nt	1	nt
CCCCNC(=O)c1ccc2c(c1)NC(=O)C(CS(=O)(=O)Cc1cccc(C)c1)N2 (stereo not drawn)	?	18µM*	nt	?
N#CC1=C(N)C(C#N)(C#N)C(c2cccnc2)C2CCCC=C12 (stereo not drawn)	?	?	-36*	-7%
COc1cccc(-c2ccc3ncnc(NCCc4c[nH]c5ccc(OC)cc45)c3c2)c1	nt	nt	-1	nt
COC(=O)C1=C(C)N(C)C(=O)/C1=C\c1ccco1	-9%	?	-1	-11%
Cc1ccccc1CNC(=O)c1ccc2c(c1)c(C)c(C)n2C	10%	-16%	nt	-22%
CCc1ccc(N2C(=O)C(Cl)=C(N3CCOCC3)C2=O)cc1	1%	13%	6	11%
SMILES	Tau FP inhib	Tau ThT inhib	Coupling enz	Tau fluor cs
CCC(=O)Nc1ccc(Cl)c(-c2nc3ccccc3[nH]2)c1	0%	-2%	nt	-6%
O=C(/C=C/c1cccc(O)c1)c1ccc(N2CCOCC2)cc1	-6%	3.5µM*	-3	?
CCCCC/C=C\C[C@@H](O)/C=C/C=C/C=C\[C@@H](O)CCCC(=O)O	-2%	2%	-1	4%
CCCOC(=O)c1ccc(Oc2cn[nH]c2-c2ccc(OCC(=O)NN)cc2O)cc1	6%	-6%	2	28µM*[quencher]
CCCNC(=S)Nc1ccc2nc(-c3ccccn3)c(-c3ccccn3)nc2c1	0%	-2%	-54*	-8%
O=C(NCCCN1CCOCC1)c1sc2cc([N+](=O)[O-])ccc2c1Cl	?	28µM*	-60*	-26%
CC(=O)/C(N=Nc1cc(C)ccc1O)=C(\C)O	-7%	-5%	-9	-12%
O=C(CSC1=N/C(=C/c2ccco2)C(=O)N1c1ccc(OC(F)F)cc1)NC1CCS(=O)(=O)C1 (stereo not drawn)	?	28µM*	-2	-25%
Oc1ccccc1-c1cc(-c2ccccc2Cl)[nH]n1	?	-5%	0	14µM*[quencher]
CC(=O)Nc1ccc2nc(NC(=O)COc3ccccc3Cl)sc2c1	-16%	?	-1	-20%
